Measurements: PubChem BioAssay (NCATS)
Results filed as inconclusive are left out. Activity calls are given as the source filed them. Calls follow the shape of the dose curve; as a rule, active = well fitted cell-killing curve with a large enough effect; inconclusive = small, poorly fitted or top-dose-only effect, or effect the other way; inactive = no such curve, though single readings can be large or run the other way.

Experiment: Quantitative High-Throughput drug screen in 47 multiple myeloma cell lines against the NCATS MIPE library collection: KHM11_PLB cell viability assay (AID 1918962); also: nearly all actives have a fitted effect of over 35% in size
Conditions: KHM11 myeloma cell viability, CellTiter-Glo ATP luminescence, 48 h; series mostly up to 45.8 µM
Outline: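 Steps: seed 500 cells per well; pin-transfer MIPE 4.0 library; incubate 48 h at 37C, 5% CO2, humidified; add CellTiter-Glo, 5 min room temperature; read luminescence.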
Potency is read from the fitted curve at half-maximal effect.

Row | Compound | Potency
1 | C[C@@]12O[C@@H](C[C@]1(O)CO)n1c3ccccc3c3c4c(c5c6ccccc6n2c5c31)CNC4=O | 66.2 nM (active)
2 | Cn1c(CNc2ccc(C(=N)N)cc2)nc2cc(C(=O)N(CCC(=O)O)c3ccccn3)ccc21 | inactive
3 | CN1CC[C@@H](c2c(O)cc(O)c3c(=O)cc(-c4ccccc4Cl)oc23)[C@@H](O)C1 | 23.5 nM (active)
4 | Nc1nccc(Oc2ccc(NC(=O)c3c[nH]cc(-c4ccc(F)cc4)c3=O)cc2F)c1Cl | 18700 nM (active)
5 | CNC(=O)c1c(F)cccc1Nc1nc(Nc2cc3c(cc2OC)CCN3C(=O)CN(C)C)nc2[nH]ccc12 | 9350 nM (active)
6 | Cc1nc(Nc2n[nH]c3c2CN(C(=O)N[C@H](CN(C)C)c2ccccc2)C3(C)C)c2sccc2n1 | 13.2 nM (active)
7 | Cc1cn2c(-c3cn[nH]c3)cnc2c(Nc2ccc(C(=O)N3CCNCC3)cc2F)n1 | 16600 nM (active)
8 | COc1cc(=C2C=c3ccccc3=N2)[nH]c1=Cc1[nH]c(C)cc1C | 418 nM (active)
9 | CC[C@H]1CN2CCc3cc(OC)c(OC)cc3[C@H]2C[C@@H]1C[C@@H]1NCCc2cc(OC)c(OC)cc21 | 166 nM (active)
10 | OCc1ccc(-c2ccc(-c3ccc(CO)s3)o2)s1 | 6620 nM (active)
11 | Cn1cc(-c2[nH]c3cc(NC(=O)[C@H](N)C4CCCCC4)cc4c3c2C=NNC4=O)cn1 | 1480 nM (active)
12 | Nc1nc(Nc2ccc(S(N)(=O)=O)cc2)nn1C(=O)c1c(F)cccc1F | 2960 nM (active)
13 | COc1cccc2nc(-c3cccs3)nc(NN3C(=O)C=C(C)C3=O)c12 | 52.6 nM (active)
